Drawing on PubChem BioAssay (NCI), this text covers growth for 21 compounds.

The panel holds about 83,000 compounds, 20% with a hit somewhere; the sample as a whole holds those more often.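 Testing used 96-well plates and a 48-hour single-concentration exposure. Example: -40 means 40% of the starting cells died.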 Unmarked numbers belong to inactive results. Activity calls are given as the source filed them. The calls were made as follows: active = growth percent below 10; inactive = the rest.

Assay in all cases: NCI-60 one-dose screen, 48 h (100 = growth as untreated, 0 = no growth, -100 = all killed)
Conditions in all cases: 10 µM unless noted

Assay [1] concerns SK-MEL-2 melanoma.
In assay [2] the test system is EKVX NSCLC.
Assay [3] has as its system SN12C renal.
Assay [4] has as its system UO-31 renal.
The test system of assay [5] is TK-10 renal.
The subject of assay [6] is ACHN renal.
Assay [7] relates to CAKI-1 renal.
The subject of assay [8] is A498 renal.
Assay [9] deals with CCRF-CEM leukemia.
Assay [10] relates to MOLT-4 leukemia.

In the case of `CC1(C)NCCC[C@]2(C)[C@H]3CC[C@H]4[C@H]5[C@H](C(=O)/C=C/c6cccnc6)CCC[C@]5(CO)CC[C@@]4(C)[C@]3(C)CC[C@@H]12`, the growth in assay [1] was 96.9%; in [2] it was 79.2%; in assay [3], 58.5%; in assay [4], 57.8%; in assay [5] it was 106%; in assay [6], 80.4%. In addition, the growth in [7] was 47.8%; in [8], 93.9%; in assay [9], 36%; in [10] it was 7.39% (active).
Consider `N#C/C(=C\c1ccc([N+](=O)[O-])cc1)n1nnc2cc(F)c(F)cc21`, for which the growth was 95.9% in assay [1]; 82.1% in assay [2]; 4.63% (active) in assay [3]; -77.8% (active) in assay [4]; 6.11% (active) in assay [5]; -74.9% (active) in assay [6]. For the same compound, the growth in assay [7] is 6.07% (active); in assay [8], 67.6%; in assay [9] it was 4.63% (active); in [10], 3.58% (active).
Consider `O=C(Nc1ccccc1N1CCCC1=O)c1oc2ccc(F)cc2c1-c1cnn(-c2ccccc2)c1`, for which the growth was 72.8% [50 µM] in assay [1]; 58.3% [50 µM] in assay [2]; 48.5% [50 µM] in assay [3]; 9.1% [50 µM] (active) in assay [4]; 95.4% [50 µM] in [5]; 46% [50 µM] in assay [6]. Besides, the growth in assay [7] was 35.7% [50 µM]; in assay [8] it was 29.2% [50 µM]; in assay [9], 56.6% [50 µM]; in [10] it was 37% [50 µM].
As to `CN1CCN(CCCOc2cccc3nc(Nc4ccc(F)c(F)c4)ccc23)CC1`, the growth is -49.7% (active) in [1]; 34% in [2]; 24.4% in assay [3]; -54.3% (active) in [4]; -4.13% (active) in assay [5]; -31.4% (active) in [6]. Besides, the growth in assay [7] is -29.1% (active); in assay [8] it was 33.6%; in assay [9] it was -26.9% (active); in [10], -38.4% (active).
With `FC(F)(F)Oc1cccc(-c2cnc3ccc(-c4ccncc4)nn23)c1`, the growth in assay [1] is -21.7% (active); in assay [2] it was 28.4%; in [3] it was 13.2%; in assay [4], 0.42% (active); in assay [5], 17.3%; in [6] it was -0.133% (active). The growth in [7] was 7.75% (active); in [8], 23%; in assay [9] it was 4.57% (active); in assay [10], 4.08% (active).
As for `Nc1c(C(=O)Nc2cccc(Cl)c2)sc2nc3c(cc12)CCCC3`, the growth is 86.6% in [1]; 94.8% in assay [2]; 97.6% in assay [3]; 90.3% in assay [4]; 85.1% in assay [5]; 94.4% in [6]. The growth in [7] was 91.3%; in assay [8], 87.6%; in assay [9], 87.1%; in assay [10] it was 84.8%.
Turning to `O=c1c2c3c(sc2n2c(-c4cc(-c5ccccc5)no4)nnc2n1Cc1ccccc1)CCCC3`, the growth in [1] was 119%; in assay [2], 80%; in assay [3], 90.8%; in [4], -41.9% (active); in assay [5], 120%; in [6] it was 95.4%. Also, the growth was -67.8% (active) in assay [7], 82.2% in [8], 34.8% in [9] and 55% in [10].
Regarding `C#Cc1cccc(Nc2nc(C)nc3cc(NC(=O)CCl)ccc23)c1`, the growth was -69.8% (active) in [1]; -58.8% (active) in assay [2]; -67.8% (active) in [3]; -91.8% (active) in assay [4]; -93.9% (active) in assay [5]; -92% (active) in assay [6]. The growth in assay [7] is -91% (active); in assay [8] it was 48.2%; in [9], -12.3% (active); in assay [10], -20.7% (active).
For `CCCCNC(=O)Oc1ccc(/C(=C(/C)Cc2ccc(OC)cc2)c2ccc(OCCN3CCCCCC3)cc2)cc1`, the growth in assay [1] is 102%; in assay [2], 77.5%; in assay [3] it was 71%; in [4], 57.6%; in assay [5] it was 83.1%; in assay [6], 102%. Further, the growth in [7] was 83.5%; in assay [8], 98.3%; in assay [9], 47.7%; in assay [10] it was 45%.
As for `COc1ccc(C2=CC(c3cc(OC)c(OC)c(OC)c3)n3ncnc3N2)cc1` (stereo not given), the growth in assay [1] was 24%; in assay [2], 66.7%; in assay [3] it was 38.4%; in assay [4], 41.3%; in assay [5], 62%; in assay [6] it was 32.4%. Moreover, the growth in assay [7] is 21.7%; in [8], -5.66% (active); in assay [9], 13.8%; in assay [10], 17.3%.
Regarding `Oc1c(CN2CCC(N3CCCCC3)CC2)cc(Cc2cc(CN3CCC(N4CCCCC4)CC3)c(O)c3ncccc23)c2cccnc12`, the growth in assay [1] is 41.4%; in assay [2] it was 26%; in assay [3] it was 34.2%; in [4] it was 12.4%; in assay [5], 33.5%; in [6], 13.8%. The growth in assay [7] is 25.5%; in assay [8], 77.7%; in assay [9], 6.54% (active); in [10], 6.56% (active).
For `C/C(=N\O)c1ccc(NC(=O)CSc2nnc(-c3cc(-c4ccc(S(N)(=O)=O)cc4)nc4ccccc34)n2-c2ccccc2)cc1`, the growth in [1] was 84%; in [2], 77.3%; in [3] it was 78.6%; in assay [4], 85.3%; in assay [5] it was 80.8%; in assay [6], 95.9%. In addition, the growth in assay [7] is 55.6%; in assay [8] it was 39.7%; in assay [9] it was 40.5%; in [10], 32.3%.
With `COc1ccc(C(O)c2cc3c(N)c(C(=O)Nc4cccc(Cl)c4C)sc3nc2C)cc1` (stereo not given), the growth is 17% in [1]; 35% in [2]; 13.6% in assay [3]; 17.9% in assay [4]; 44.1% in assay [5]; 24.7% in [6]. Besides, the growth is 13.8% in [7], -24.7% (active) in assay [8], 10.1% in assay [9] and 15.2% in assay [10].
Regarding `Cc1c(Cl)cccc1C(=O)Nc1nc2c(s1)CN(C(=O)c1ccc(C(F)(F)F)cc1)CC2`, the growth is 49.9% in [1]; 49.5% in assay [2]; 30% in assay [3]; 44.4% in [4]; 64.5% in [5]; 25.3% in assay [6]. The growth was 22.7% in [7], -20.1% (active) in [8], 16.5% in assay [9] and 21.8% in assay [10].
As for `CCOC(=O)c1cnc2c(N=Nc3ccc(OC)cc3)c(N)nn2c1N`, the growth in assay [1] is 102%; in assay [2], 103%; in assay [3], 95.2%; in [4], 94.2%; in assay [5], 104%; in assay [6] it was 109%. For the same compound, the growth in [7] was 96.6%; in assay [8] it was 92.5%; in [9] it was 103%; in assay [10], 88%.
For `Cc1nn(-c2ccccc2)c(N)c1N=C1NC(=O)/C(=C/c2ccc(Br)cc2)S1`, the growth in [1] is 104%; in assay [2] it was 87.7%; in [3] it was 73.8%; in [4], 72.1%; in assay [5], 106%; in assay [6], 88.5%. The growth in [7] was 68%; in assay [8], 67%; in assay [9], 72.1%; in assay [10] it was 80.8%.
On to `CC1(C)OB(O)c2cc(-c3nc4ccc5[nH]ncc5c4c4c3CCCC4)ccc21`, for which the growth is 59.3% in assay [1]; 71.8% in [2]; 51.2% in assay [3]; 34.4% in [4]; 73.4% in [5]; 21.1% in assay [6]. The growth is 20.8% in assay [7], 21.9% in assay [8], 50.2% in assay [9] and 30.7% in assay [10].
`O=C1/C(=C/c2ccccc2F)CN(C(=O)C(Cl)Cl)C/C1=C\c1ccccc1F`: the growth in assay [1] was -2.69% (active); in assay [2], -8.07% (active); in assay [3] it was -79.9% (active); in assay [4] it was -92% (active); in assay [5], -39.7% (active); in [6] it was -100% (active). The growth is -43.2% (active) in assay [7], -62.5% (active) in assay [8], 1.7% (active) in assay [9] and -10.7% (active) in assay [10].
With `CC1(C)[C@@H](O[C@@H]2OC[C@@H](O[C@@H]3O[C@H](CO)[C@@H](O)[C@H](O)[C@H]3O[C@@H]3OC[C@@H](O)[C@H](O)[C@H]3O)[C@H](O)[C@H]2O[C@@H]2O[C@H](CO)[C@@H](O)[C@H](O)[C@H]2O)CC[C@]2(C)[C@H]3CC[C@]45OC[C@@]6(CC[C@](C)(C=O)C[C@H]64)[C@H](O)C[C@@]5(C)[C@]3(C)CC[C@@H]12`, the growth in assay [1] was -90.2% (active); in assay [2], -65.4% (active); in [3] it was -72.6% (active); in assay [4] it was -88.7% (active); in assay [5], -92.2% (active); in assay [6], -93.7% (active). The growth in [7] is -91.5% (active); in [8], -89.9% (active); in assay [9] it was -40.9% (active); in assay [10] it was -53.5% (active).
For the compound `C=CCn1c(SCC(=O)Nc2ccc(/C(C)=N/O)cc2)nnc1-c1cc(-c2ccc(S(N)(=O)=O)cc2)nc2ccccc12`, the growth is 83.7% in [1]; 91.8% in [2]; 77.7% in assay [3]; 74.5% in assay [4]; 121% in assay [5]; 96.9% in [6]. Further, the growth is 51.9% in [7], 89.2% in [8], 45.8% in assay [9] and 37.9% in [10].
In the case of `COc1ccc(/C=C/C(=O)c2ccc(NC(=O)CSc3nc4c([nH]3)c(=O)n(C)c(=O)n4C)cc2)cc1OC`, the growth was 110% in [1]; 88.5% in assay [2]; 85.3% in assay [3]; 90.8% in assay [4]; 97.9% in assay [5]; 94.4% in assay [6]. The growth in [7] was 84.7%; in assay [8], 71.7%; in assay [9] it was 66%; in assay [10], 72.4%.
